Compound activity from PubChem.
Hits are enriched below; roughly 6.6% of the tested compounds scored in any of these assays.
KB-V1 cytotox: KB-V1 MDR subline cytotoxicity. KB-V1 MDR cells viability, CellTiter-Glo, 72 h. Potency, µM (titrated, usually from 46.1 µM), hits mostly cytotoxic. 400,000 tested, 3.4% active. AID 1347076; note: % is set by controls: 0 for no effect and ±100 for the full control effect; nearly all actives have a fitted effect of over 60% in size
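KB-V1 cells (P-gp-expressing MDR subline of KB-3-1) in phenol-red-free DMEM with 10% FBS were exposed to library compounds over a concentration series for 72 h at 37 degrees C. Viability read by CellTiter-Glo luminescence; concentration-effect curves fitted after normalization.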
RGS4 inh: inhibitors of human regulator of G protein signaling 4 | Transcreener GDP fluorescence polarization, RGS4-accelerated GTP hydrolysis | 390,000 tested, 0.039% active | P49798 | Potency, µM (highest dose often 114 µM), without a hit: top-dose activity change, negative = inhibition, actives largely listed as inhibitors | AID 504845; note: % is set by controls: 0 for no effect and ±100 for the full control effect; nearly all actives have a fitted effect of over 75% in size
Target sequence (P49798 whole entry, looked up): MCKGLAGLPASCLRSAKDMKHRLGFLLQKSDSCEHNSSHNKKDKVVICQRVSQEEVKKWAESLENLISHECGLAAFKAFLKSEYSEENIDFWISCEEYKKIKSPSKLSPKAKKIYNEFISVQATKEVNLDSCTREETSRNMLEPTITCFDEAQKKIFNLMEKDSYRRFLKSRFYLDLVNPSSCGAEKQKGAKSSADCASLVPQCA
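MLSMR compounds (23 nl, pin-transferred) preincubated 10 min at room temperature with a 500nM (2x) first reagent, then RGS4 at 900nM (2x) plus Transcreener GDP mix added; fluorescence polarization (620/688 nm) read before and after 90 min at 30 °C.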
SW480 rerep: DNA re-replication induction in SW480 cells. SW480 DNA re-replication, Hoechst DNA content imaging, 48 h. Potency, µM (top dose mostly 46.1 µM), for the others: at the highest dose re-replication activation, actives largely listed as activators. 340,000 tested, 1.8% active. AID 624297; note: % of control where 0% means no effect; nearly all actives have a fitted effect of over 55% in size
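Cells (250 per well) received 23 nL compound or DMSO by pin tool and were kept 48 hr at 37 C, 5% CO2. Nuclei were then stained with Hoechst for 40 min and scanned for DNA content.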
MCF10A rereplic: inducers of DNA re-replication in MCF 10A breast cells; 350,000 tested, 2.9% active; AID 624296; MCF 10A DNA re-replication, Hoechst nuclear intensity, 48 h; Potency, µM (series often up to 46.1 µM), for the others: at the highest dose activity, positive = re-replication, actives largely listed as activators; note: % of control where 0% means no effect; nearly all actives have a fitted effect of over 50% in size
KB-3-1 tox: kills parental KB-3-1 adenocarcinoma cells; KB-3-1 viability, CellTiter-Glo ATP luminescence, 72 h; 400,000 tested, 1.4% active; Potency, µM (top dose mostly 46.1 µM), most hits filed as cytotoxic; note: % is set by controls: 0 for no effect and ±100 for the full control effect; nearly all actives have a fitted effect of over 60% in size
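Cytotoxicity measured as CellTiter-Glo luminescence after 72 h at 37 C. Compound titrations were pinned onto drug-naive KB-3-1 parental adenocarcinoma cells grown in DMEM with 10% FBS, and normalized data fitted to concentration-response curves.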
TSG101-PTAP inh: blocks PTAP/TSG101 interaction to inhibit HIV-1 budding; AID 493005; Fluorescence polarization, FITC-PTAP peptide / Tsg101 binding; Potency, µM (top dose mostly 115 µM), without a hit: at the highest dose activity change, negative = inhibition, most hits filed as inhibitors; 340,000 tested, under 10 active; Q99816; active = well fitted inhibition curve with a large enough effect in the main read-out, with a control signal flat, not every such curve was filed as active; inconclusive = small, poorly fitted or top-dose-only effect, or effect the other way, or a change in a side signal; inactive = no such curve, though single readings can be large or run the other way; note: % of control where 0% means no effect
Target sequence (Q99816 whole entry, looked up): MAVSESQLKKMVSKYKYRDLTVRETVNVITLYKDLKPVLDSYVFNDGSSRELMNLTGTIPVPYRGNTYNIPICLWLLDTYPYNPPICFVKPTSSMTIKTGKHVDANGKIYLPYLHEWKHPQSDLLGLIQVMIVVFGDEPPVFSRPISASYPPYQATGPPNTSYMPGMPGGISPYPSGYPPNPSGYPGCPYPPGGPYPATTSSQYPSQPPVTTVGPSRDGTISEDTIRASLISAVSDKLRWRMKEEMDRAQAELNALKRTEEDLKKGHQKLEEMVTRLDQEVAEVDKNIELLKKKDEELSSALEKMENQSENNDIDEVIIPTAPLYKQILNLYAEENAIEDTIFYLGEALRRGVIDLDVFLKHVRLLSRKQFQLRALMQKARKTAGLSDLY
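Compounds were pin-transferred onto Tsg101 binding domain (10 uM final) in HEPES pH 7.5 buffer, then FITC-PTAP peptide was added at 50 nM final. After 20 min at RT, polarization reported peptide displacement across a qHTS concentration series.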
An asterisk follows results filed as active; [ ] = dose if it differs, or a comment. Unless noted, calls come from the whole dose curve; as a rule, active = well fitted curve in the direction sought with a large enough effect; inconclusive = small, poorly fitted or top-dose-only effect, or another doubt; inactive = no such curve, though single readings can be large; an effect the other way counts as inactive or inconclusive. Potency is the fitted concentration of half-maximal effect.

Results for O=C1C(Cl)=C(N2CCN(c3ccccc3[N+](=O)[O-])CC2)C(=O)c2ccccc21 ?
KB-V1 cytotox: inconclusive; RGS4 inh: inconclusive; SW480 rerep: 16µM*; MCF10A rereplic: inconclusive; KB-3-1 tox: inconclusive; TSG101-PTAP inh: -7%

How did Cc1ccc(NC(=O)C2CCCN(S(=O)(=O)c3c(C)noc3/C=C/N(C)C)C2)c(C)c1 (stereo not given) do in these assays?
KB-V1 cytotox: inactive; RGS4 inh: 5%; SW480 rerep: 19%; MCF10A rereplic: inconclusive; KB-3-1 tox: inactive; TSG101-PTAP inh: -1%

Results for NNc1nc(-c2ccccc2)c2cc(Cl)ccc2n1 ?
KB-V1 cytotox: inactive; RGS4 inh: -3%; SW480 rerep: -53%; MCF10A rereplic: 10µM*; KB-3-1 tox: inactive; TSG101-PTAP inh: -5%

Results for COc1ccc(S(=O)(=O)N2CCCCC2)cc1NC(=O)Cc1ccsc1 ?
RGS4 inh: 1%; SW480 rerep: 5%; MCF10A rereplic: inconclusive; TSG101-PTAP inh: -3%

Results for CCOC(=O)C1=Nc2ccccc2C1=[N+]=[N-] ?
KB-V1 cytotox: 2.6µM*; RGS4 inh: -21%; SW480 rerep: inconclusive; MCF10A rereplic: 2.6µM*; KB-3-1 tox: inconclusive; TSG101-PTAP inh: 0%

How did O=C(O)c1ccc(-n2ccnc2)c([N+](=O)[O-])c1 do in these assays?
KB-V1 cytotox: inconclusive; RGS4 inh: -52%; SW480 rerep: 1%; MCF10A rereplic: -7%; KB-3-1 tox: inactive; TSG101-PTAP inh: 0%

How did CCCOc1ccc(C(=O)Nc2ccc(CN3CCOCC3)cc2)cc1 do in these assays?
KB-V1 cytotox: inactive; RGS4 inh: -11%; SW480 rerep: -2%; MCF10A rereplic: inconclusive; KB-3-1 tox: inactive; TSG101-PTAP inh: -4%

What do the screens show for `O=C1C(N2CCOCC2)=C(n2nnc3ccccc32)C(=O)c2ccccc21`?
KB-V1 cytotox: 4.1µM*; RGS4 inh: -2%[11.4 µM]; SW480 rerep: inconclusive; MCF10A rereplic: inconclusive; KB-3-1 tox: inactive; TSG101-PTAP inh: -8%

What do the screens show for `O=C(Nc1ccc(S(=O)(=O)Nc2ccc(F)cc2)cc1)c1ccc(CN2CCOCC2)cc1`?
KB-V1 cytotox: inconclusive; RGS4 inh: 6%; SW480 rerep: inconclusive; MCF10A rereplic: inconclusive; KB-3-1 tox: 3.7µM*; TSG101-PTAP inh: -10%

How did CCOc1ccc(C(C)=O)cc1N1C(=O)C2C(C1=O)C1C=CC2C12CC2 (stereo not given) do in these assays?
KB-V1 cytotox: inconclusive; RGS4 inh: -18%; SW480 rerep: 0%; MCF10A rereplic: -3%; KB-3-1 tox: inactive; TSG101-PTAP inh: -9%

What do the screens show for `CCCCn1c(SCC(=O)Nc2cc(C(F)(F)F)cc(C(F)(F)F)c2)nnc1C(CC)N(C)C` (stereo not given)?
KB-V1 cytotox: 15µM*; RGS4 inh: 2%; SW480 rerep: inconclusive; MCF10A rereplic: inconclusive; KB-3-1 tox: inactive; TSG101-PTAP inh: -6%

What do the screens show for `COc1cccc(NC(=O)c2oc3ccccc3c2NC(=O)C(C)(C)C)c1`?
KB-V1 cytotox: inactive; RGS4 inh: -5%; SW480 rerep: inconclusive; MCF10A rereplic: 26µM*; KB-3-1 tox: inactive; TSG101-PTAP inh: -2%

What do the screens show for `N[C@H](Cc1c[nH]c2ccccc12)C(=O)O`?
RGS4 inh: 21µM*; SW480 rerep: inconclusive; MCF10A rereplic: -5%

Results for Cc1ccc(/C=C/c2onc(C)c2S(=O)(=O)N2CCC(C(=O)N3CCCCC3)CC2)cc1 ?
KB-V1 cytotox: inactive; RGS4 inh: -10%; SW480 rerep: -17%; MCF10A rereplic: 27%; KB-3-1 tox: inactive; TSG101-PTAP inh: 1%

What do the screens show for `COc1ccc(CSc2nc(C)cc(=O)[nH]2)cc1Br`?
KB-V1 cytotox: 18µM*; RGS4 inh: -14%; SW480 rerep: -9%; MCF10A rereplic: 4%; KB-3-1 tox: inactive

How did Cn1c(=O)c2[nH]c(CSCc3ccccc3)nc2n(C)c1=O do in these assays?
KB-V1 cytotox: inactive; RGS4 inh: -12%; SW480 rerep: -2%; MCF10A rereplic: -1%; KB-3-1 tox: inactive; TSG101-PTAP inh: -9%

Results for CC(C)C(=O)NC(=S)Nc1c(Cl)ccc2nsnc12 ?
KB-V1 cytotox: inactive; RGS4 inh: -34%; SW480 rerep: -12%; MCF10A rereplic: 18µM*; KB-3-1 tox: inactive; TSG101-PTAP inh: 2%

How did COC(=O)c1sc(NC(=O)CSc2nnc(C(C)C)n2C)nc1C do in these assays?
KB-V1 cytotox: inactive; RGS4 inh: -27%; SW480 rerep: -4%; MCF10A rereplic: -1%; KB-3-1 tox: inactive; TSG101-PTAP inh: -7%

How did CCOC(=O)c1c[nH]c2c([N+](=O)[O-])cc(OC)cc2c1=O do in these assays?
KB-V1 cytotox: inactive; RGS4 inh: -34%; SW480 rerep: 16µM*; MCF10A rereplic: 22%; KB-3-1 tox: inactive; TSG101-PTAP inh: -5%

What do the screens show for `CC(=O)c1ccc(NC(=O)c2cc(S(=O)(=O)N3CCOCC3)ccc2C)cc1`?
KB-V1 cytotox: inactive; RGS4 inh: 26%; SW480 rerep: -2%; MCF10A rereplic: inconclusive; KB-3-1 tox: inactive; TSG101-PTAP inh: 0%

Results for COc1ccc(-c2nsc(NC(=O)c3ccccc3Br)n2)cc1 ?
RGS4 inh: -8%

How did Cc1cccc(N2CCN(C(=O)c3cc4c(=O)[nH]c5ccc(C)cc5c4s3)CC2C)c1 (stereo not given) do in these assays?
KB-V1 cytotox: inactive; RGS4 inh: 24%; KB-3-1 tox: inactive

How did COc1cc2nc(N3CCCN(C)CC3)nc(Nc3ccncc3)c2cc1OC do in these assays?
KB-V1 cytotox: inactive; KB-3-1 tox: 13µM*

Results for C[C@@H]1[C@H](c2ccccc2)OCCS(=O)(=O)N1Cc1ccc(Cl)cc1 ?
KB-V1 cytotox: 12µM*; KB-3-1 tox: 16µM*

Results for Cc1nc(-c2ccccc2)nc2[nH]c(C(C)C)cc(=O)c12 ?
KB-V1 cytotox: inconclusive; RGS4 inh: 28%; SW480 rerep: 4%; MCF10A rereplic: 9.2µM*; KB-3-1 tox: inactive; TSG101-PTAP inh: -1%

Results for O=C(NCc1ccccc1)c1ccc2c(c1)sc1nc(-c3ccc(F)cc3)cn12 ?
RGS4 inh: 5%

What do the screens show for `O=C(Nc1nncs1)c1cc2c(s1)CCC2`?
KB-V1 cytotox: inconclusive; RGS4 inh: 12%; SW480 rerep: -1%; MCF10A rereplic: -4%; KB-3-1 tox: inactive; TSG101-PTAP inh: -2%

How did CC1CCCCC1NC(=O)CN1CCN(S(=O)(=O)c2ccc(Br)s2)CC1 (stereo not given) do in these assays?
KB-V1 cytotox: 9.2µM*; RGS4 inh: 15%; SW480 rerep: 1%; MCF10A rereplic: 2%; KB-3-1 tox: inconclusive; TSG101-PTAP inh: -4%

How did COc1ccc(NC(=O)COC(=O)C(NC(=O)c2ccc(C)cc2)C(C)C)cn1 (stereo not given) do in these assays?
KB-V1 cytotox: 15µM*; RGS4 inh: -25%; SW480 rerep: -6%; MCF10A rereplic: -8%; KB-3-1 tox: inactive; TSG101-PTAP inh: -7%

What do the screens show for `Cc1ccc2c(=O)cc(C(=O)Nc3sc4c(c3C(=O)NCC3CCCO3)CCC4)oc2c1` (stereo not given)?
KB-V1 cytotox: inactive; RGS4 inh: 15%; KB-3-1 tox: inactive
